Data from PubChem BioAssay (NCATS).
Inconclusive results are not listed. Entries that show only a call come without a potency. Calls of active or inactive are those of the source. Unless noted, the call rests on the fitted dose curve; in most records, active means well fitted inhibition curve with a large enough effect; inconclusive means small, poorly fitted or top-dose-only effect; inactive means no such curve, though single readings can be large or run the other way.

Assay: qHTS profiling of the MIPE4 collection as inhibitors of Plasmodium falciparum (DD2) proliferation (AID 743345; call rule not given here)
Conditions: P. falciparum Dd2 in erythrocytes, SYBR Green DNA, 72 h; at 28.5 µM (top of the series)
Method in brief: (§1)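 Parasite DNA was quantified by SYBR Green I fluorescence (ex 485, em 535 nm) after overnight lysis in saponin/Triton buffer at room temperature. Cultures at 0.3% parasitemia and 2.5% hematocrit were first exposed to compound for 72 h at 37 C; signals were normalised to artemisinin (0.29 uM) and vehicle wells.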

Compound	parasite growth remaining, % of DMSO control (lower = more inhibition) [%]
CCOC(=O)Nc1ccc2c(c1)N(C(=O)CCN1CCOCC1)c1ccccc1S2	85.2
NS(=O)(=O)Cc1noc2ccccc12	99.5
O=C1C(=O)c2ccccc2C(O)=C1C1CCC(c2ccc(Cl)cc2)CC1 (stereo unspecified)	9.71

Assay: qHTS profiling of the MIPE4 collection as inhibitors of Plasmodium falciparum (DD2) proliferation (Rep 2) (AID 743346; call rule not given here)
Conditions: P. falciparum Dd2 in erythrocytes, SYBR Green DNA, 72 h; at 28.5 µM (top of the series)
Method in brief: as §1

Compound	parasite growth, % of control (lower = inhibition) [%]
CCOC(=O)Nc1ccc2c(c1)N(C(=O)CCN1CCOCC1)c1ccccc1S2	68.2
NS(=O)(=O)Cc1noc2ccccc12	74.3
O=C1C(=O)c2ccccc2C(O)=C1C1CCC(c2ccc(Cl)cc2)CC1 (stereo unspecified)	18.4

Assay: qHTS profiling of the MIPE4 collection as inhibitors of Plasmodium falciparum (HB3) proliferation (AID 743347; call rule not given here)
Conditions: P. falciparum HB3 in erythrocytes, SYBR Green DNA, 72 h; at 28.5 µM (top of the series)
Method in brief: as §1

Compound	growth, % of control [%]
CCOC(=O)Nc1ccc2c(c1)N(C(=O)CCN1CCOCC1)c1ccccc1S2	41.6
NS(=O)(=O)Cc1noc2ccccc12	106
O=C1C(=O)c2ccccc2C(O)=C1C1CCC(c2ccc(Cl)cc2)CC1 (stereo unspecified)	5.96

Assay: qHTS assay for measurement of the activity of small molecule inhibitors on Zika virus induced Caspase-3 activity in human iPSC derived neural progenitor cells (hNPCs) (AID 1224857); further: nearly all actives have a fitted effect of over 65% in size
Conditions: hNPCs ZIKV-induced caspase-3/7, Caspase-Glo luminescence, 6 h; series mostly up to 45.7 µM
Method in brief: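 Percent inhibition of virus-induced caspase-3/7 luminescence (Caspase-Glo), scaled between uninfected cells and Zika-infected cells. hNPCs received compound 1 hr before ZIKV at 2 FFU/cell, with 6 hours infection at 37 C.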

Compound	Potency
CCOC(=O)Nc1ccc2c(c1)N(C(=O)CCN1CCOCC1)c1ccccc1S2	inactive
CNCCCCOc1ccccc1Cc1ccccc1	inactive
CCCCN1C[C@H](O)[C@@H](O)[C@H](O)[C@H]1CO	inactive
COc1cc(C(=O)NCc2ccc(OCCN(C)C)cc2)cc(OC)c1OC	inactive
CCOC(=O)c1ccc(N)cc1	inactive
Nc1nc(Cl)nc2c1ncn2[C@@H]1O[C@H](CO)[C@@H](O)[C@@H]1F	inactive
C/C=C/C=N/NC(=O)c1ccncc1	inactive
Nc1ccc(S(=O)(=O)Nc2cnc3ccccc3n2)cc1	inactive
COc1ccc(S(=O)(=O)N2c3ccc(Cl)cc3[C@@](O)(c3ccccc3Cl)[C@H]2C(=O)N2CCC[C@@H]2C(N)=O)cc1OC	inactive
C[N+]12CCC(CC1)C(OC(=O)C(O)(c1ccccc1)c1ccccc1)C2 (stereo unspecified)	inactive
NS(=O)(=O)Cc1noc2ccccc12	inactive
N#CCC(=O)NN	inactive
C[C@@H](O)[C@H]1C(=O)N2C(C(=O)O)=C(S[C@@H]3CN[C@H](CNS(N)(=O)=O)C3)[C@H](C)[C@H]12	inactive
C=C1c2cccc(O)c2C(O)=C2C(=O)[C@]3(O)C(O)=C(C(N)=O)C(=O)[C@@H](N(C)C)[C@@H]3[C@@H](O)[C@H]12	inactive
C[N+]1(CC2COC(c3ccccc3)(C3CCCCC3)O2)CCCCC1 (stereo unspecified)	inactive
CCCCCCCCCCCCOCCOCCOCCOCCOCCOCCOCCOCCOCCO	inactive
CC(CNC1CCCCC1)OC(=O)c1ccccc1 (stereo unspecified)	inactive
CCN(CC)CCOC(=O)C1(c2ccccc2)CCCC1	inactive
C[C@@H](O)[C@H]1C(=O)N2C(C(=O)O)=C([C@H]3CCCO3)S[C@H]12	inactive

Compound	Potency
CCCCc1cc2ccccc2c(OCCN(C)C)n1	inactive
Cc1ccc(S(=O)(=O)NC(=O)NC2CCCC2)cc1	inactive
COc1cc(C(=S)N2CCOCC2)ccc1O	inactive
C[C@]12CCC(=O)C=C1C=C[C@@H]1[C@@H]2CC[C@@]2(C)[C@H]1CC[C@@]21CCC(=O)O1	inactive
COc1ccc(CN(CCN(C)C)c2ncccn2)cc1	inactive
CO[C@H]1C=CO[C@@]2(C)Oc3c(C)c(O)c4c(O)c(c(/C=N/N5CCN(C)CC5)c(O)c4c3C2=O)NC(=O)/C(C)=C\C=C[C@H](C)[C@H](O)[C@@H](C)[C@@H](O)[C@@H](C)[C@H](OC(C)=O)[C@@H]1C	inactive
CN1CCN(C2=Nc3cc(F)ccc3Cc3ccccc32)CC1	inactive
FC1(F)C(F)(F)C(F)(F)C2(F)C(F)(F)C(F)(F)C(F)(F)C(F)(F)C2(F)C1(F)F (stereo unspecified)	inactive
CC(C)n1c(/C=C/[C@@H](O)C[C@@H](O)CC(=O)O)c(-c2ccc(F)cc2)c2ccccc21	inactive
CCC(Cc1c(I)cc(I)c(N)c1I)C(=O)O (stereo unspecified)	inactive
O=C1C(=O)c2ccccc2C(O)=C1C1CCC(c2ccc(Cl)cc2)CC1 (stereo unspecified)	inactive
O=C(O)CCc1nc2ccccc2[nH]1	inactive
N/C(=N\N=C\c1ccc(Cl)cc1)N/N=C/c1ccc(Cl)cc1	inactive
COP(=O)(OC)OC(c1ccc(Cl)cc1)P(=O)(OC)OC (stereo unspecified)	inactive
O=C(O)CCNC(=O)c1ccccc1	inactive
O=C(O)C1(C(=O)O)CCC1.[NH2-].[NH2-].[Pt+2]	inactive
C[N+]1(C)CCC(=C(c2ccccc2)c2ccccc2)CC1	inactive
NC(=O)C1(N2CCCCC2)CCN(CCCC(=O)c2ccc(F)cc2)CC1	inactive
